# Whole data set: some 2,900 compounds, median “NF-kB SEAP reporter activity, fold change vs agonist alone” near 0.99, cut for the highest 2% near 2.6. Shown is part of a subset that was picked to be rich in the highest values.
# Experiments:
# [1] = system: RAW-Dual; assay: NF-kB SEAP reporter activity, fold change vs agonist alone; cytotoxicity flag (confluency mask): cytotoxic (confluency <70% of control); higher = enhanced NF-kB activity
# Summary of the method: (§1)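 After 50 nL of library stock was delivered by pin tool to RAW-Dual macrophages (50,000 cells/well, DMEM, 384-well plates), a PRR agonist was added 1 h later and the plates were kept at 37 °C, 5% CO2. Twenty hours later, IRF was read from supernatant by QuantiLuc luminescence and NF-κB by QuantiBlue absorbance at 620 nm. Reporter activity is stated as fold change over agonist-alone wells. Wells with IncuCyte confluency under 70% of agonist controls in both mask sets were counted as cytotoxic.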
# [2] = system: RAW-Dual; assay: NF-kB SEAP reporter activity, fold change vs agonist alone; higher = enhanced NF-kB activity
# Summary of the method: as §1
# [3] = system: RAW-Dual; assay: NF-kB SEAP reporter activity, fold change vs agonist alone; cytotoxicity flag (confluency mask): not cytotoxic; higher = enhanced NF-kB activity
# Summary of the method: as §1
# [4] = agonist: ODN 1826 (TLR9) 0.5 ug/mL
# [5] = agonist: Pam2CSK4 (TLR2/6) 0.1 ug/mL
# [6] = agonist: Pam3CSK4 (TLR2/1) 0.1 ug/mL
# [7] = library stock concentration (final ~1000-fold dilution): 10 mM, cytotoxicity flag (confluency mask): not cytotoxic, agonist: Imiquimod (TLR7) […]
# [8] = library stock concentration (final ~1000-fold dilution): 10 mM, cytotoxicity flag (confluency mask): not cytotoxic, agonist: MPLA (TLR4) […]
smiles,measurement,setting,value
COc1ccc(C(=O)C=Cc2cc(OC)c(OC)c(OC)c2)cc1OC (library stock concentration (final ~1000-fold dilution): 20 mM),NF-kB SEAP reporter activity,[1]; agonist: LPS (TLR4) 0.1 ug/mL,0.326
same,NF-kB SEAP reporter activity,[1]; [4],0.215
same,NF-kB SEAP reporter activity,[1]; [5],0.0975
same,NF-kB SEAP reporter activity,[1]; [6],0.176
COc1ccc(C=Cc2cc(OC)c(OC)c(OC)c2)cc1OP(=O)(O)O,NF-kB SEAP reporter activity,"[2]; library stock concentration (final ~1000-fold dilution): 10 mM water, cytotoxicity flag (confluency mask): cytotoxic (confluency <70% of control), agonist: Imiquimod (TLR7) […]",1.67
same,NF-kB SEAP reporter activity,"[2]; library stock concentration (final ~1000-fold dilution): 10 mM water, cytotoxicity flag (confluency mask): cytotoxic (confluency <70% of control), agonist: MPLA (TLR4) […]",2.09
COc1ccc(/C=C/C(=O)O)cc1OC (library stock concentration (final ~1000-fold dilution): 10 mM),NF-kB SEAP reporter activity,[3]; agonist: LPS (TLR4) 0.1 ug/mL,1.43
same,NF-kB SEAP reporter activity,[3]; [4],1.15
same,NF-kB SEAP reporter activity,[3]; [5],1.15
same,NF-kB SEAP reporter activity,[3]; [6],1.14
COc1ccc(C(=O)C=Cc2cc(OC)c(OC)c(OC)c2)cc1OC,NF-kB SEAP reporter activity,"[2]; library stock concentration (final ~1000-fold dilution): 20 mM, cytotoxicity flag (confluency mask): cytotoxic (confluency <70% of control), agonist: Imiquimod (TLR7) […]",0.192
same,NF-kB SEAP reporter activity,"[2]; library stock concentration (final ~1000-fold dilution): 20 mM, cytotoxicity flag (confluency mask): cytotoxic (confluency <70% of control), agonist: MPLA (TLR4) […]",0.302
COc1ccc(C=Cc2cc(OC)c(OC)c(OC)c2)cc1OP(=O)(O)O (library stock concentration (final ~1000-fold dilution): 10 mM water),NF-kB SEAP reporter activity,[1]; agonist: LPS (TLR4) 0.1 ug/mL,5.99
same,NF-kB SEAP reporter activity,[1]; [4],2.48
same,NF-kB SEAP reporter activity,[1]; [5],2.34
same,NF-kB SEAP reporter activity,[1]; [6],2.65
COc1ccc(/C=C\c2cc(OC)c(OC)c(OC)c2)cc1O (library stock concentration (final ~1000-fold dilution): 10 mM),NF-kB SEAP reporter activity,[3]; agonist: LPS (TLR4) 0.1 ug/mL,4.68
same,NF-kB SEAP reporter activity,[3]; [4],2.84
same,NF-kB SEAP reporter activity,[3]; [5],1.69
same,NF-kB SEAP reporter activity,[3]; [6],2.62
COc1cc(C=CC(=O)CC(=O)C=Cc2ccc(O)c(OC)c2)ccc1O (library stock concentration (final ~1000-fold dilution): 100 mM),NF-kB SEAP reporter activity,[3]; agonist: LPS (TLR4) 0.1 ug/mL,0.303
same,NF-kB SEAP reporter activity,[3]; [4],0.197
same,NF-kB SEAP reporter activity,[3]; [5],0.13
same,NF-kB SEAP reporter activity,[3]; [6],0.242
COc1cc(/C=C/C(=O)O)ccc1O (library stock concentration (final ~1000-fold dilution): 10 mM),NF-kB SEAP reporter activity,[3]; agonist: LPS (TLR4) 0.1 ug/mL,1.16
same,NF-kB SEAP reporter activity,[3]; [4],1.12
same,NF-kB SEAP reporter activity,[3]; [5],1.17
same,NF-kB SEAP reporter activity,[3]; [6],1.04
COc1cc(C=CC(=O)CC(=O)C=Cc2ccc(O)c(OC)c2)ccc1O,NF-kB SEAP reporter activity,"[2]; library stock concentration (final ~1000-fold dilution): 100 mM, cytotoxicity flag (confluency mask): not cytotoxic, agonist: Imiquimod (TLR7) […]",0.155
same,NF-kB SEAP reporter activity,"[2]; library stock concentration (final ~1000-fold dilution): 100 mM, cytotoxicity flag (confluency mask): not cytotoxic, agonist: MPLA (TLR4) […]",0.257
COc1cc(/C=C/C(=O)O)ccc1O,NF-kB SEAP reporter activity,[2]; [7],0.903
same,NF-kB SEAP reporter activity,[2]; [8],1.09
COc1ccc(/C=C/C(=O)O)cc1OC,NF-kB SEAP reporter activity,[2]; [7],0.805
same,NF-kB SEAP reporter activity,[2]; [8],1.05
CCC(C)C(NC(=O)C(CCCCN)NC(=O)C(CCC(=O)O)NN)C(=O)NC(CCC(N)=O)C(=O)NC(C)C(=O)NC(CCCCN)C(=O)N1CCCC1C(=O)NC(C)C(=O)C(=O)C(CC(C)C)NC(=O)C(CCC(N)=O)NC(=O)C(NC(=O)C(NC(=O)C(CCCNC(=N)N)NC(=O)C(Cc1ccccc1)NC(=O)C(CCCCNNC(Cc1ccccc1)C(=O)NC(CO)C(=O)NC(CCC(=O)O)C(=O)NC(CO)C(=O)NC(C(=O)NC(CC(N)=O)C(=O)NC(C=O)CO)C(C)O)NC(=O)C(Cc1ccccc1)NC(=O)C(CO)NC(=O)C(CCC(=O)O)NC(=O)C(CO)NC(=O)C(NC(=O)C(CC(N)=O)NC(=O)C(N)CO)C(C)O)C(C)C)C(C)O (stereo not given) (library stock concentration (final ~1000-fold dilution): 10 mM water),NF-kB SEAP reporter activity,[3]; agonist: LPS (TLR4) 0.1 ug/mL,1.1
same,NF-kB SEAP reporter activity,[3]; [4],1.16
same,NF-kB SEAP reporter activity,[3]; [5],1.13
same,NF-kB SEAP reporter activity,[3]; [6],1.74
CCC(C)C(NC(=O)C(CCCCN)NC(=O)C(CCC(=O)O)NN)C(=O)NC(CCC(N)=O)C(=O)NC(C)C(=O)NC(CCCCN)C(=O)N1CCCC1C(=O)NC(C)C(=O)C(=O)C(CC(C)C)NC(=O)C(CCC(N)=O)NC(=O)C(NC(=O)C(NC(=O)C(CCCNC(=N)N)NC(=O)C(Cc1ccccc1)NC(=O)C(CCCCNNC(Cc1ccccc1)C(=O)NC(CO)C(=O)NC(CCC(=O)O)C(=O)NC(CO)C(=O)NC(C(=O)NC(CC(N)=O)C(=O)NC(C=O)CO)C(C)O)NC(=O)C(Cc1ccccc1)NC(=O)C(CO)NC(=O)C(CCC(=O)O)NC(=O)C(CO)NC(=O)C(NC(=O)C(CC(N)=O)NC(=O)C(N)CO)C(C)O)C(C)C)C(C)O (stereo not given),NF-kB SEAP reporter activity,"[2]; library stock concentration (final ~1000-fold dilution): 10 mM water, cytotoxicity flag (confluency mask): not cytotoxic, agonist: Imiquimod (TLR7) […]",0.927
same,NF-kB SEAP reporter activity,"[2]; library stock concentration (final ~1000-fold dilution): 10 mM water, cytotoxicity flag (confluency mask): not cytotoxic, agonist: MPLA (TLR4) […]",1.03
O=c1cc(-c2ccc(O)cc2)oc2c(C3OC(CO)C(O)C(O)C3O)c(O)cc(O)c12 (stereo not given),NF-kB SEAP reporter activity,[2]; [7],0.887
same,NF-kB SEAP reporter activity,[2]; [8],0.994
O=c1cc(-c2ccc(O)cc2)oc2c(C3OC(CO)C(O)C(O)C3O)c(O)cc(O)c12 (stereo not given) (library stock concentration (final ~1000-fold dilution): 10 mM),NF-kB SEAP reporter activity,[3]; agonist: LPS (TLR4) 0.1 ug/mL,0.978
same,NF-kB SEAP reporter activity,[3]; [4],0.919
same,NF-kB SEAP reporter activity,[3]; [5],1
same,NF-kB SEAP reporter activity,[3]; [6],1.31
N#Cc1cc(N2CCC(C(=O)N3N=CCC3c3cc(F)cc(F)c3)CC2)ncn1 (stereo not given) (library stock concentration (final ~1000-fold dilution): 10 mM),NF-kB SEAP reporter activity,[3]; agonist: LPS (TLR4) 0.1 ug/mL,1.25
same,NF-kB SEAP reporter activity,[3]; [4],1.05
same,NF-kB SEAP reporter activity,[3]; [5],0.796
same,NF-kB SEAP reporter activity,[3]; [6],0.84
N#Cc1cc(N2CCC(C(=O)N3N=CCC3c3cc(F)cc(F)c3)CC2)ncn1 (stereo not given),NF-kB SEAP reporter activity,[2]; [7],1.09
same,NF-kB SEAP reporter activity,[2]; [8],1.26
Cn1cc(-c2[nH]c3cc(NC(=O)C(N)C4CCCCC4)cc4c3c2C=NNC4=O)cn1 (stereo not given) (library stock concentration (final ~1000-fold dilution): 10 mM),NF-kB SEAP reporter activity,[3]; agonist: LPS (TLR4) 0.1 ug/mL,3.51
same,NF-kB SEAP reporter activity,[3]; [4],2.74
same,NF-kB SEAP reporter activity,[3]; [5],1.6
same,NF-kB SEAP reporter activity,[3]; [6],1.8
Cn1cc(-c2[nH]c3cc(NC(=O)C(N)C4CCCCC4)cc4c3c2C=NNC4=O)cn1 (stereo not given),NF-kB SEAP reporter activity,[2]; [7],2.17
same,NF-kB SEAP reporter activity,[2]; [8],2.16
CC(C)C(NC(=O)C(CC(=O)O)NC(=O)C(CCCCN)NC(=O)C(N)CCCNC(=N)N)C(=O)NC(Cc1ccc(O)cc1)C(=O)O (stereo not given),NF-kB SEAP reporter activity,[2]; [7],1.14
same,NF-kB SEAP reporter activity,[2]; [8],0.967
CC(C)C(NC(=O)C(CC(=O)O)NC(=O)C(CCCCN)NC(=O)C(N)CCCNC(=N)N)C(=O)NC(Cc1ccc(O)cc1)C(=O)O (stereo not given) (library stock concentration (final ~1000-fold dilution): 10 mM),NF-kB SEAP reporter activity,[3]; agonist: LPS (TLR4) 0.1 ug/mL,1.27
same,NF-kB SEAP reporter activity,[3]; [4],1.1
same,NF-kB SEAP reporter activity,[3]; [5],1.19
same,NF-kB SEAP reporter activity,[3]; [6],1.17
CNC(=O)C(NC(=O)C(CC(C)C)C(O)C(=O)NO)C(C)(C)C (stereo not given),NF-kB SEAP reporter activity,[2]; [7],1.08
same,NF-kB SEAP reporter activity,[2]; [8],1.38
CNC(=O)C(NC(=O)C(CC(C)C)C(O)C(=O)NO)C(C)(C)C (stereo not given) (library stock concentration (final ~1000-fold dilution): 10 mM),NF-kB SEAP reporter activity,[3]; agonist: LPS (TLR4) 0.1 ug/mL,1.09
same,NF-kB SEAP reporter activity,[3]; [4],1.01
same,NF-kB SEAP reporter activity,[3]; [5],1.04
same,NF-kB SEAP reporter activity,[3]; [6],1.01

# — the supplement of paper PMC10037445
